40 compounds from PubChem BioAssay (Tox21) can be followed below.

The structures appear in SMILES notation. Records with an inconclusive call do not appear. Calls of active or inactive are those of the source. The call rests on the fitted dose curve; in most records, active means well fitted cell-killing curve with a large enough effect in the repeat runs; inconclusive means weak or mixed curves, or effect the other way; inactive means no such curve, though single readings can be large or run the other way.
On the % scale 0 is the no-effect control and ±100 the full control effect; potency means the concentration at half of the fitted maximal effect.

The nature of this assay: qHTS assay to identify small molecule agonists of the RXR signaling pathway - cell viability counter screen (AID 1159529). Further: nearly all actives have a fitted effect of over 50% in size. Conditions: RXR-alpha-bla HEK293T viability, CellTiter-Glo, 16 h; series mostly up to 76.8 µM; activity change, negative = cytotoxicity: at the top concentration. The source says: National Center for Advancing Translational Sciences [NCATS]
NIH Chemical Genomics Center [NCGC]
U.S. Environmental Protection Agency [EPA]
National Institutes of Environmental Health Sciences [NIEHS]
National Toxicology Program [NTP]
U.S. Food and Drug Administration [FDA]
The Retinoid X receptor (RXR), a nuclear hormone receptor expressed in liver, spleen, placenta, epidermis, central nervous system. These receptors are able to form homo and heterodimers with other nuclear receptors and due to this heterodimerizing ability, RXR functions as master regulators producing diverse physiological effects. Three subtypes of RXR exist; alpha, beta and gamma. Retinoid X receptor alpha (RXR-alpha) has potential roles in metabolic signaling pathways, skin alopecia, dermal cysts, cardiac development, insulin sensitization etc. Therefore screening environmental chemicals on RXR-alpha signaling can be used for the studies focused on such therapeutic applications. For quantification of RXR-alpha ligands signaling, GeneBLAzer RXR alpha-UAS-bla HEK 293T (Life Technologies, Carlsbad, CA) cells containing a beta-lactamase reporter-gene under control of Retinoid X receptor-alpha response element were used to screen Tox21 10K library. The cytotoxicity of the Tox21 compound library against the RXR-alpha HEK 293T cell line was tested in parallel by measuring cell viability using CellTiter-Glo assay (Promega Corporation, Madison, WI) in the same wells.
Tox21 Assay Protocol Summary:
RXR-alpha HEK 293T cells were dispensed at 2,000 cells/6 uL of assay medium containing 2% charcoal-stripped FBS using a Multidrop Combi (ThermoFisher Scientific, Waltham, MA) dispenser. The assay was performed in black wall/clear-bottom 1536-well plates (Greiner Bio-One North America Inc. Monroe, NC). Tetraoctyl ammonium bromide was used as a positive control in the cytotoxicity screen. After the assay plates were incubated at 37 C and 5% CO2 for 5 hr, 23 nL of compounds dissolved in DMSO, positive control or DMSO only were transferred to the assay plate by a Pintool station (Kalypsys, San Diego, CA). The assay plates were incubated at 37 C and 5% CO2 for 16 hr. One uL of LiveBLAzer B/G FRET substrate (Life Technologies) was added using a Flying Reagent Dispenser (FRD) (Aurora Discovery, San Diego, CA) and the plates were incubated at room temperature for 2 hr. Fluorescence intensity (405 nm excitation, 460/530 nm emission) was measured using an Envision plate reader (PerkinElmer, Shelton, CT). For cytotoxicity, 4 uL/well of CellTiter-Glo reagent was added into the assay plates using an FRD. After 30 min incubation at room temperature, the luminescence intensity was measured using a ViewLux plate reader (PerkinElmer).
In general terms: In qHTS, concentration-response curves come from the screen itself.
As for `CC(C)Cc1nccs1`, the “activity change, negative = cytotoxicity” value was 0.31% (inactive).

As for `CO[C@@H]1COCC[C@@H]1N[C@@H]1CC[C@@](C(=O)N2CCc3ncc(C(F)(F)F)cc3C2)(C(C)C)C1`, the “activity change, negative = cytotoxicity” value was 4.83% (inactive).

As to `FC1(F)C(F)(F)C(F)(F)C2(F)C(F)(C1(F)F)C(F)(F)C(F)(F)C1(F)C(F)(F)C(F)(F)C(F)(F)C(F)(F)C12F` (stereo not given), the “activity change, negative = cytotoxicity” value is 9.22% (inactive).

Take `O=C1OC(=O)C2CC=CCC12` (stereo not given): the “activity change, negative = cytotoxicity” value is -0.653% (inactive).

Take `Nc1ccccc1Nc1ccccc1`: the “activity change, negative = cytotoxicity” value was 7.55% (inactive).

With `O=C(OCCCCCOC(=O)c1ccccc1)c1ccccc1`, the “activity change, negative = cytotoxicity” value is -17.6% (inactive).

As to `CC(=O)OCC(=O)[C@@]1(O)CC[C@H]2[C@@H]3CCC4=CC(=O)C=C[C@]4(C)[C@@]3(F)[C@@H](O)C[C@@]21C`, the “activity change, negative = cytotoxicity” value was 2.78% [at 35.3 µM] (inactive).

Turning to `CC(C)(O)C(=O)O`, the “activity change, negative = cytotoxicity” value was 3.57% (inactive).

In the case of `O=c1c2ccccc2oc2ccccc12`, the “activity change, negative = cytotoxicity” value is 0.576% (inactive).

As to `CC(=O)c1ccc(Cl)c(Cl)c1Cl`, the “activity change, negative = cytotoxicity” value was 3.08% (inactive).

For `Nc1ccc(C(=O)Oc2ccccc2)c(O)c1`, the “activity change, negative = cytotoxicity” value is 7.79% [at 35.3 µM] (inactive).

Regarding `c1ccc(-c2ccc(-c3ccccc3)cc2)cc1`, the activity change, negative = cytotoxicity was 4.66% [at 15.8 µM] (inactive).

As for `COc1cc(CNC(=O)CCCC/C=C/C(C)C)ccc1O`, the “activity change, negative = cytotoxicity” value is 1.38% (inactive).

Take `O=C(O)c1cc(C(=O)O)c(C(=O)O)cc1C(=O)O`: the “activity change, negative = cytotoxicity” value is -1.88% (inactive).

On to `O=C(O)COCC(=O)O`, for which the “activity change, negative = cytotoxicity” value is 2.14% (inactive).

`Cc1ccc(NC(=O)c2ccc(CN3CCN(C)CC3)cc2)cc1Nc1nccc(-c2cccnc2)n1`: the “activity change, negative = cytotoxicity” value is -9.25% [at 35.3 µM] (inactive).

Regarding `CC(C)C/C=C(\C=O)c1ccccc1`, the “activity change, negative = cytotoxicity” value is -10.1% (inactive).

In the case of `Cc1ccc2c(Cl)cc(Cl)c(O)c2n1`, the “activity change, negative = cytotoxicity” value is 8.71% [at 35.3 µM] (inactive).

As for `CCOC(C)OCC`, the “activity change, negative = cytotoxicity” value was 12.9% (inactive).

Take `CC(C)=CCC[C@H](C)CCO`: the “activity change, negative = cytotoxicity” value was -1.78% (inactive).

Take `O=C(O)c1ccncc1`: the “activity change, negative = cytotoxicity” value was -15% (inactive).

Regarding `CCOCCn1c(N2CCCN(C)CC2)nc2ccccc21`, the “activity change, negative = cytotoxicity” value was -8.13% [at 35.3 µM] (inactive).

With `COc1ccc(CN(CCN(C)C)c2ncccn2)cc1`, the “activity change, negative = cytotoxicity” value is -13% [at 35.3 µM] (inactive).

`Cc1c(Cl)cccc1Nc1ccccc1C(=O)O`: the “activity change, negative = cytotoxicity” value was -25.2% [at 35.3 µM] (inactive).

With `C=CCCC`, the “activity change, negative = cytotoxicity” value was 2.51% (inactive).

As for `CC(=O)c1cccnc1`, the “activity change, negative = cytotoxicity” value was 1.49% (inactive).

Consider `CC1(C)CC(=O)CC(C)(C)N1`, for which the “activity change, negative = cytotoxicity” value was -9.8% (inactive).

For the compound `O=S(=O)(O)c1cc(Cl)c(Cl)cc1Cl`, the “activity change, negative = cytotoxicity” value was -22.9% (inactive).

Take `CCC(CC)C(=O)O`: the “activity change, negative = cytotoxicity” value was -6.49% (inactive).

`CCCCCC1CCC(=O)O1` (stereo not given): the “activity change, negative = cytotoxicity” value was 4.76% (inactive).

Turning to `CC(C)C[C@H](NC(=O)[C@H](Cc1ccccc1)NC(=O)c1cnccn1)B(O)O`, the “activity change, negative = cytotoxicity” value is -2.49% [at 35.3 µM] (inactive).

Consider `O=C(OC1C[C@H]2CC[C@@H](C1)[N+]21CCCC1)C(O)(c1ccccc1)c1ccccc1` (stereo not given in full), for which the “activity change, negative = cytotoxicity” value is -4.36% [at 35.3 µM] (inactive).

On to `[O-][n+]1ccc(Cl)cc1`, for which the “activity change, negative = cytotoxicity” value was 1.25% (inactive).

Take `CCOC(=O)CC(O)(CC(=O)OCC)C(=O)OCC`: the “activity change, negative = cytotoxicity” value was -6.71% (inactive).

For the compound `NC(=O)c1ccccc1C(N)=O`, the Potency is 34.8 µM (active).

As to `CC(O)CN` (stereo not given), the “activity change, negative = cytotoxicity” value was 3.11% (inactive).

As for `C[C@]12CCC(=O)C=C1[C@@H]1C[C@@H]1[C@H]1[C@@H]3[C@@H]4C[C@@H]4[C@@]4(CCC(=O)O4)[C@@]3(C)CC[C@@H]12`, the “activity change, negative = cytotoxicity” value is 3.03% [at 35.3 µM] (inactive).

As for `CC(C)Oc1ccccc1O`, the “activity change, negative = cytotoxicity” value was 9.97% (inactive).

Regarding `C=CC(=O)NC(C)(C)C`, the “activity change, negative = cytotoxicity” value was -0.788% (inactive).

For `O=c1[nH][nH]c2ccccc12`, the “activity change, negative = cytotoxicity” value was -1.66% (inactive).
